Inconclusive results are not listed. Active and inactive are the calls of the source. How the source made its calls: active means hit-call score of the fitted dose curve at least 0.9, where 1 is the maximum; inconclusive means response in the unintended direction; inactive means score below 0.9.
Key:
[1] = TOX21_p53_BLA_p2_viability: Viability Assessment in the Tox21 HCT-116 p53 Agonism Beta-lactamase Assay, Phase 2 (AID 2283591);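 further: actives lower the ATP signal meaning cytotoxicity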
Summary of the method: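 Cytotoxicity readout: CellTiter-Glo ATP luminescence, 30 min at room temperature, after the beta-lactamase read. Cells were HCT116 exposed 16 h at 37C to compounds pin-transferred at 217-fold dilution from DMSO stocks.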

[2] = molecular target: Cellular tumor antigen p53 (Homo sapiens) (UniProt P04637); experiment: TOX21_p53_BLA_p2_ratio: Tox21 HCT-116 p53 Agonism Beta-lactamase Assay, Ratio, Phase 2 (AID 2283592)
Cellular tumor antigen p53 (Homo sapiens), sequence (P04637 whole entry, looked up): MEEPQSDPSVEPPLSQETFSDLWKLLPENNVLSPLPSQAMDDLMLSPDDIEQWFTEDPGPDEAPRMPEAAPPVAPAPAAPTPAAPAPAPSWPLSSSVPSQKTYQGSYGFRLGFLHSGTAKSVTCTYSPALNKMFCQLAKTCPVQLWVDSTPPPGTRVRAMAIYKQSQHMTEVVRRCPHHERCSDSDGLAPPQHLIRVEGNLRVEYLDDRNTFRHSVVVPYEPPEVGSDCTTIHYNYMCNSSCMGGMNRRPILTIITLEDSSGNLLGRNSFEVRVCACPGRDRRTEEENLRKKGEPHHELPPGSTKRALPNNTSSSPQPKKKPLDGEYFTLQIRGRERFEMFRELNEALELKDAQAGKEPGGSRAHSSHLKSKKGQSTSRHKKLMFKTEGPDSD
Summary of the method: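 Readout: blue/green (460/530 nm) FRET emission ratio after 2 h CCF4-AM loading at room temperature, excitation 405 nm. HCT116 p53 bla cells, 16 h compound exposure at 37C, 5% CO2; agonist direction fitted against DMSO baseline.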

[3] = TOX21_p53_BLA_p3_viability: Viability Assessment in the Tox21 HCT-116 p53 Agonism Beta-lactamase Assay, Phase 3 (AID 2283593);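 further: cells exposed to compound for 16 h before reading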
Summary of the method: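 Cellular ATP was quantified by CellTiter-Glo luminescence, read after 30 min at room temperature. Beforehand, HCT116 cells (4000/well) received compound 5 h post-seeding, 217-fold diluted from DMSO, then incubated 16 h at 37C.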

[4] = molecular target: Cellular tumor antigen p53 (Homo sapiens) (UniProt P04637); experiment: TOX21_p53_BLA_p3_ratio: Tox21 HCT-116 p53 Agonism Beta-lactamase Assay, Ratio, Phase 3 (AID 2283596)
Summary of the method: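 Cells were seeded at 4000/well, rested 5 h at 37C, then dosed with DMSO compound solutions (217-fold dilution) for 16 h. CCF4-AM substrate was loaded for 2 h at room temperature, and the 460/530 nm emission ratio was fitted for gain of signal versus DMSO.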

[5] = TOX21_p53_BLA_p4_viability: Viability Assessment in the Tox21 HCT-116 p53 Agonism Beta-lactamase Assay, Phase 4 (AID 2283597);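 further: hits lower the luminescence signal meaning cytotoxicity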
Summary of the method: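 ATP content by CellTiter-Glo luminescence, 30 min RT, read after the beta-lactamase ratio step. Cells: HCT116, 4000/well, compound added after 5 h, exposure 16 h at 37C. Signal loss = reduced viability.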

[6] = molecular target: Cellular tumor antigen p53 (Homo sapiens) (UniProt P04637); experiment: TOX21_p53_BLA_p5_ratio: Tox21 HCT-116 p53 Agonism Beta-lactamase Assay, Ratio, Phase 5 (AID 2283599)
Summary of the method: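 Beta-lactamase reporter ratio (blue 460 nm over green 530 nm, 405 nm excitation) after 2 h CCF4-AM loading, in HCT-116 cells exposed 16 h at 37 C to compounds pinned at 217-fold dilution. Increases relative to DMSO baseline scored.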

[7] = TOX21_p53_BLA_p5_viability: Viability Assessment in the Tox21 HCT-116 p53 Agonism Beta-lactamase Assay, Phase 5 (AID 2283600)
Summary of the method: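 ATP luminescence (CellTiter-Glo, 30 min, RT) served as the viability read-out, with loss of signal indicating cytotoxicity. Compounds in DMSO were pinned at a 217-fold dilution onto 4000 cells/well and incubated 16 h, 37C.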

[8] = molecular target: Cellular tumor antigen p53 (Homo sapiens) (UniProt P04637); experiment: TOX21_p53_BLA_p4_ratio: Tox21 HCT-116 p53 Agonism Beta-lactamase Assay, Ratio, Phase 4 (AID 2283601)
Summary of the method: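 Signal is the blue/green (460nm/530nm) ratio of cleaved versus uncleaved CCF4-AM substrate, read after 2 h substrate loading. Cells were HCT116 carrying the p53-responsive beta-lactamase reporter, dosed 16 h at 37C, 5% CO2; CellTiter-Glo measured in parallel.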

COCC1=C(C(=O)OC(C)OC(=O)OC(C)C)N2C(=O)[C@@H](NC(=O)/C(=N\OC)c3csc(N)n3)[C@H]2SC1 (stereo partly drawn)
outcome [1]: inactive | outcome [2]: inactive | outcome [3]: inactive | outcome [4]: inactive | outcome [5]: inactive | outcome [6]: inactive | outcome [7]: inactive | outcome [8]: inactive

CCC(=O)O[C@]1(C(=O)CCl)[C@@H](C)C[C@H]2[C@@H]3C[C@H](F)C4=CC(=O)C=C[C@]4(C)[C@@]3(F)[C@@H](O)C[C@@]21C
outcome [1]: inactive | outcome [2]: inactive | outcome [3]: inactive | outcome [4]: inactive | outcome [5]: inactive | outcome [6]: inactive | outcome [7]: inactive | outcome [8]: inactive

O=S(=O)(O)CC(S)CS (stereo not drawn)
outcome [1]: inactive | outcome [2]: inactive | outcome [3]: inactive | outcome [4]: inactive | outcome [5]: inactive | outcome [6]: inactive | outcome [7]: inactive | outcome [8]: inactive

Cc1ncc(C[n+]2csc(CCOP(=O)(O)O)c2C)c(N)n1
outcome [1]: inactive | outcome [2]: inactive | outcome [3]: inactive | outcome [4]: inactive | outcome [5]: inactive | outcome [6]: inactive | outcome [7]: inactive | outcome [8]: inactive

COCC(=O)O[C@]1(CCN(C)CCCc2nc3ccccc3[nH]2)CCc2cc(F)ccc2[C@@H]1C(C)C
AC50 [1]: 13.1 µM (active) | AC50 [2]: 22.4 µM (active) | AC50 [3]: 10.9 µM (active) | AC50 [4]: 19.6 µM (active) | AC50 [5]: 9.78 µM (active) | AC50 [6]: 25.4 µM (active) | AC50 [7]: 15.8 µM (active) | AC50 [8]: 21.6 µM (active)

CCCCCCCCC1CO1 (stereo not drawn)
outcome [1]: inactive | outcome [2]: inactive | outcome [3]: inactive | outcome [4]: inactive | outcome [5]: inactive | outcome [6]: inactive | outcome [7]: inactive | outcome [8]: inactive

CCCCCCCCCCn1cc[n+](CCCCCCCCCC)c1C
AC50 [1]: 44.2 µM (active) | AC50 [2]: 18.7 µM (active) | AC50 [3]: 46.1 µM (active) | AC50 [4]: 20.1 µM (active) | AC50 [5]: 57.5 µM (active) | AC50 [6]: 74.1 µM (active) | AC50 [7]: 75.2 µM (active) | AC50 [8]: 73.6 µM (active)

O=C1C=CC(=O)N1
outcome [1]: inactive | AC50 [2]: 73.5 µM (active) | AC50 [3]: 69.8 µM (active) | AC50 [4]: 70.8 µM (active) | AC50 [5]: 79.4 µM (active) | AC50 [6]: 82.4 µM (active) | outcome [7]: inactive | AC50 [8]: 70.3 µM (active)

CCCC(c1cc(C(C)(C)C)c(O)cc1C)c1cc(C(C)(C)C)c(O)cc1C
AC50 [1]: 15 µM (active) | AC50 [2]: 32.8 µM (active) | AC50 [3]: 19.5 µM (active) | AC50 [4]: 30.6 µM (active) | AC50 [5]: 9.81 µM (active) | AC50 [6]: 32.2 µM (active) | AC50 [7]: 17.2 µM (active) | AC50 [8]: 19.7 µM (active)

CCOc1cc([N+](=O)[O-])c(OCC)cc1N1CCOCC1
outcome [1]: inactive | outcome [2]: inactive | outcome [3]: inactive | outcome [4]: inactive | outcome [5]: inactive | outcome [6]: inactive | outcome [7]: inactive | outcome [8]: inactive

CCC(=O)O[C@]1(C(=O)SCF)[C@H](C)C[C@H]2[C@@H]3C[C@H](F)C4=CC(=O)C=C[C@]4(C)[C@@]3(F)[C@@H](O)C[C@@]21C
outcome [1]: inactive | outcome [2]: inactive | outcome [3]: inactive | outcome [4]: inactive | outcome [5]: inactive | outcome [6]: inactive | outcome [7]: inactive | outcome [8]: inactive

O=C(CC(=O)C(F)(F)F)c1ccccc1
outcome [1]: inactive | outcome [2]: inactive | AC50 [3]: 76.4 µM (active) | outcome [4]: inactive | outcome [5]: inactive | outcome [6]: inactive | outcome [7]: inactive | outcome [8]: inactive

CO[C@@H]1[C@@H](O[C@@H]2O[C@H](C)[C@@H](O[C@H]3C[C@@](C)(O)[C@@H](OC(=O)CC(C)C)[C@H](C)O3)[C@H](N(C)C)[C@H]2O)[C@@H](CC=O)C[C@@H](C)C(=O)/C=C/C2OC2C[C@@H](C)OC(=O)C[C@H]1OC(C)=O (stereo partly drawn)
outcome [1]: inactive | outcome [2]: inactive | outcome [3]: inactive | outcome [4]: inactive | outcome [5]: inactive | outcome [6]: inactive | outcome [7]: inactive | outcome [8]: inactive

O=[N+]([O-])c1c(Cl)cccc1-c1c[nH]cc1Cl
outcome [1]: inactive | outcome [2]: inactive | AC50 [3]: 37.2 µM (active) | AC50 [4]: 23.6 µM (active) | AC50 [5]: 36.3 µM (active) | outcome [6]: inactive | outcome [7]: inactive | outcome [8]: inactive

Cc1c(-c2ccccc2)oc2c(C(=O)OCCN3CCCCC3)cccc2c1=O
outcome [1]: inactive | outcome [2]: inactive | outcome [3]: inactive | outcome [4]: inactive | outcome [5]: inactive | outcome [6]: inactive | outcome [7]: inactive | outcome [8]: inactive

Cc1c(Cl)cccc1Nc1ncccc1C(=O)O
outcome [1]: inactive | outcome [2]: inactive | outcome [3]: inactive | outcome [4]: inactive | outcome [5]: inactive | outcome [6]: inactive | outcome [7]: inactive | outcome [8]: inactive

CCCCc1oc2ccc(NS(C)(=O)=O)cc2c1C(=O)c1ccc(OCCCN(CCCC)CCCC)cc1
AC50 [1]: 34.7 µM (active) | outcome [2]: inactive | AC50 [3]: 34.6 µM (active) | AC50 [4]: 43.7 µM (active) | AC50 [5]: 23.7 µM (active) | outcome [6]: inactive | outcome [7]: inactive | AC50 [8]: 43.1 µM (active)

CCCCCCCCCCCCCCCCCC(=O)OC[C@@H](O)[C@H]1OC[C@H](O)[C@H]1O
outcome [1]: inactive | outcome [2]: inactive | outcome [3]: inactive | outcome [4]: inactive | outcome [5]: inactive | outcome [6]: inactive | outcome [7]: inactive | outcome [8]: inactive

O=C(O)c1c(Cl)c(Cl)c(Cl)c(Cl)c1-c1c2cc(I)c(=O)c(I)c-2oc2c(I)c(O)c(I)cc12
AC50 [1]: 37.2 µM (active) | outcome [2]: inactive | AC50 [3]: 13.6 µM (active) | outcome [4]: inactive | AC50 [5]: 44.1 µM (active) | outcome [6]: inactive | outcome [7]: inactive | AC50 [8]: 43.1 µM (active)

CC(C)(C)CC(C)(C)c1ccccc1O
AC50 [1]: 74.6 µM (active) | AC50 [2]: 75.3 µM (active) | AC50 [3]: 68.9 µM (active) | AC50 [4]: 77.8 µM (active) | AC50 [5]: 65.9 µM (active) | AC50 [6]: 81.5 µM (active) | AC50 [7]: 68 µM (active) | AC50 [8]: 81.7 µM (active)

NC(N)=NCC1COc2ccccc2O1 (stereo not drawn)
outcome [1]: inactive | outcome [2]: inactive | outcome [3]: inactive | outcome [4]: inactive | outcome [5]: inactive | outcome [6]: inactive | outcome [7]: inactive | outcome [8]: inactive

From PubChem BioAssay (EPA / NIEHS)
